# From PubChem
# DRD3 antagonist = antagonists of human D3 dopamine receptor; max response, negative = inhibition, %; 2.5% of 360,000 active; D3R cells, DiscoveRx beta-arrestin luminescence, antagonist mode; hits give low values; P35462; in the data active = max response below about -50%; inconclusive = no clear call, values can overlap the other calls; also: % is scaled to controls: 0 for no effect and ±100 for the full control effect
# Target sequence (P35462 whole entry, looked up): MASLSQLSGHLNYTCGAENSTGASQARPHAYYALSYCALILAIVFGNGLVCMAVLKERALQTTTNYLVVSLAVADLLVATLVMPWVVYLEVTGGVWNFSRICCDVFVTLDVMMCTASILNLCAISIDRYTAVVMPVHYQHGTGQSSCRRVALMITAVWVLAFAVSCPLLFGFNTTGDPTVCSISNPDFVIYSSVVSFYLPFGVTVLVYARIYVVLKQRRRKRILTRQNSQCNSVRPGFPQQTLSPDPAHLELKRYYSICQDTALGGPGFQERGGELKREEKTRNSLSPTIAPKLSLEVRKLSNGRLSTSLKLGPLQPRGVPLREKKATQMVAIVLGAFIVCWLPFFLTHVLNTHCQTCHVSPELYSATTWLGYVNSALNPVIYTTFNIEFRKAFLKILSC
#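 Cells expressing the human receptor were seeded at 1500 cells/well, incubated overnight at 37 degrees C in 5% CO2, then exposed to library compounds with dopamine controls for 90 minutes at 37 degrees C before luminescent detection.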
# DRD3 agonist = activates the human D3 dopamine receptor. P35462. D3R DiscoveRx beta-arrestin cells, luminescence, 90 min. max activation, %. 0.58% of 410,000 active. AID 652048; in the data active = max activation above about 30%; also: 0% is about no effect
#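 Agonist mode: compounds and dopamine controls were applied to plated cells for 90 min at 37 degrees C after an overnight attachment at 1500 cells/well. Luminescent read-out followed 30 - 60 minutes at room temperature with DiscoveRx detection reagent.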
# ClpP mod = qHTS Assay for Activators of ClpP; AID 651965, 2013; 1.9% of 340,000 active; purified B. subtilis ClpP, FRET peptide cleavage, 20 min; Potency, µM (titrated, usually from 57.5 µM), inactives show at the highest dose activity change, negative = active; ATP-dependent Clp protease proteolytic subunit (Bacillus subtilis (strain 168)), P80244; active = well fitted falling curve with a large enough effect; inconclusive = small, poorly fitted or top-dose-only effect; inactive = no such curve, though single readings can be large or run the other way; also: potency is read from the fitted curve at half-maximal effect; the source files actives as falling curves though it sought activators and does not explain the sign; nearly all actives have a fitted effect of over 65% in size
# Target sequence (P80244 whole entry, looked up): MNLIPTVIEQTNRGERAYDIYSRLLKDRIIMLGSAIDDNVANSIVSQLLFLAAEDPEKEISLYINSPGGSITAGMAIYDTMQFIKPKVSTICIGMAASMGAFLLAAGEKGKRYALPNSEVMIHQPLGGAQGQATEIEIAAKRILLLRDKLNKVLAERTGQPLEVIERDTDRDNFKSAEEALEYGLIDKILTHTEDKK
#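 Buffer: 100 mM Tris/HCl pH8, 100 mM KCl, 0.05% low protease BSA, 2.5% glycerol, 0.01% Tween-20. ClpP 10 microg/mL final; 20 min RT; delta FRET normalized to ADEP and DMSO controls.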
# TDP1 cell CPT = DT40-hTDP1 cell growth loss with CPT; chicken DT40 Tdp1-/-;hTDP1 cells + 20 nM CPT, ATP luminescence, 48 h; Potency, µM (titrated, usually from 46.2 µM), for inactives: top-dose activity change, negative = growth inhibition, most hits filed as inhibitors; 12% of 420,000 active; AID 686979; also: potency is read from the fitted curve at half-maximal effect; % is scaled to controls: 0 for no effect and ±100 for the full control effect; nearly all actives have a fitted effect of over 55% in size
#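 Cell growth measured by CellTiter-Glo luminescence after a minimum 48 h, 37 C compound exposure with 20 nM CPT in Tdp1-knockout DT40 cells stably expressing hTDP1, seeded 400/well; qHTS titration format.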
# TDP1 cell noCPT = qHTS for Inhibitors of human tyrosyl-DNA phosphodiesterase 1 (TDP1): qHTS in cells in absence of CPT. 15% of 420,000 active. AID 686978, 2013. DT40 Tdp1-/- hTDP1 cells, no CPT, ATP luminescence, 48 h. Potency, µM (series often up to 46.2 µM), inactives show top-dose activity change, negative = growth inhibition, actives largely listed as inhibitors; also: potency is read from the fitted curve at half-maximal effect; % is scaled to controls: 0 for no effect and ±100 for the full control effect; nearly all actives have a fitted effect of over 55% in size
#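 Luminescent ATP content (CellTiter-Glo) served as the growth readout. Knockout chicken DT40 cells expressing human TDP1 were exposed to compounds without camptothecin for a minimum 48 hr at 37 °C.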
# IL1B secr inh = inhibitors of inflammasome signaling (IL-1 beta secretion). AID 743279. activity change, % at 57.5 µM. 4.7% of 360,000 active. THP-1 LPS/ATP IL-1B secretion, AlphaLISA, 16 h; hits give low values; in the data active = activity change below about -50%; inconclusive = mostly about -30% to -49%; also: % is scaled to controls: 0 for no effect and ±100 for the full control effect
#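 Secreted IL-1B measured by AlphaLISA bead assay after 16 h compound exposure of THP-1 cells; compounds (final up to 57.5 uM) added 1 h before LPS (250 ng/mL) and ATP (1.25 mM) stimulation; lower signal means less secretion.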
# Starred values were filed as active, the others as inactive; ? = inconclusive; . = no result given; ! = not active in a repeat. In the library only some 21% were active in any assay of this set; here they are far more common. Unless noted, calls follow the shape of the dose curve; as a rule, active = well fitted inhibition curve with a large enough effect; inconclusive = small, poorly fitted or top-dose-only effect; inactive = flat fitted curve, though single readings scatter.
SMILES,DRD3 antagonist,DRD3 agonist,ClpP mod,TDP1 cell CPT,TDP1 cell noCPT,IL1B secr inh
COc1ccc(C(=O)Nn2c(CC(C)C)nc3cc(Cl)ccc3c2=O)c(OC)c1,3,8,.,?,21µM*,24
COc1cccc(CNC(=O)c2cnc(N3CCCCC3)c3ccccc23)c1,.,-2,-10%,15µM*,?,.
NC(Cc1ccccc1)c1csc(NC(=O)c2cccc(OC(F)(F)F)c2)n1 (configuration not stated),0,2,-9%,7.3µM*,7.3µM*,.
CC1CCCC(C)N1C(=O)c1ccc(CS(=O)(=O)c2ccccc2)cc1 (configuration not stated),-2,0,1%,?,15µM*,24
CCNC(=O)C1(C)CCCN(C(=O)c2sccc2C)C1 (configuration not stated),16,9,1%,-6%,2%,13
O=C(NCCc1ccc(Cl)cc1)C1CCCN(S(=O)(=O)N2CCCCCC2)C1 (configuration not stated),7,3,-3%,18µM*,16µM*,-9
COc1ccc(-c2nc3cnc(Nc4cccc(OC)c4)nc3n(C3CC3)c2=O)cc1,.,.,.,-27%,-7%,.
COCCNC(=O)C1CCN(C(=O)c2cc3sccc3n2Cc2ccc(Cl)cc2)CC1,.,11,0%,5.2µM*,2.6µM*,.
O=C(CSc1n[nH]c(=O)n1C1CC1)c1ccc(F)cc1,-60*,-21,-1%,-6%,-19%,-9
Cc1n(C)c2cc(Cl)ccc2[n+]1Cc1ccccc1,-3,-4,.,?,23µM*,-1
CCOc1ccccc1C(=O)NCC(=O)Nc1ccc2c(c1)OCO2,-10,-1,1%,-20%,-7%,15
C=CCc1ccc(O)c(-c2cc(CC=C)ccc2O)c1,14,2,4%,15µM*,21µM*,14
COc1ccc(CN2CCN(C(=O)c3ccc(S(=O)(=O)NCc4ccco4)cc3)CC2)cc1,-4,-12,-3%,?,18µM*,-1
Cc1cc(OCCOc2cccc3cccnc23)cc(C)c1Cl,0,-10,18%,15µM*,18µM*,-12
CCCOc1ccc(CCC(=O)N/N=C/c2ccncc2)cc1,-2,4,1%,26µM*,?,46
CCCSc1nc2c([nH]c3ccccc32)c(=O)n1C,.,6,-9%,?,?,.
COc1ccc(-c2cc(=O)c3c(OC)c(OC)c(OC)c(OC)c3o2)cc1OC,41,40*,-27%,21µM*,21µM*,-26
Cc1ccc(Oc2ccc(/C=N/O)cn2)cc1,-5,0,16µM*,23µM*,16µM*,-12
COC(=O)C1=CN(C)C=C(C(=O)OC)C1c1ccc(O)c(OC)c1,-17,3,-11%,3%,-9%,0
Cc1cccc(NC(=O)c2nc[nH]c2C(=O)NCCCCCNC(=O)OC(C)(C)C)c1,25,12,0%,15µM*,16µM*,-75*
CN(CCc1cn[nH]c1)Cc1nc(Cc2ccccc2)no1,9,5,.,14%,9%,-54*
Cc1cc(/C=N/NC(=O)c2ccccc2F)c(C)n1-c1ccccc1,?,-12,0%,-18%,2%,-25
COc1ccc(NC(=O)CSc2c3c(nc4ccccc24)CCC3)cc1Cl,.,1,-5%,0.58µM*,-73%,.
N#Cc1nc(-c2ccc(COc3ccc(Cl)cc3)o2)oc1N1CCCCC1,.,-5,28µM*,?,?,.
CCOC(=O)[C@]12CCC=C1N(Cc1ccc(Cl)cc1Cl)C(=O)[C@H](CC(=O)NCCCN1CCCC1=O)C2,-23,-8,-4%,18µM*,?,-12
SMILES,DRD3 antagonist,DRD3 agonist,ClpP mod,TDP1 cell CPT,TDP1 cell noCPT,IL1B secr inh
CCOC(=O)c1[nH]c(CO)c(C(=O)OCC)c1C,5,10,.,14%,3%,-2
O=C(NCc1ccccc1Cl)C(=O)NCC(c1ccc2c(c1)OCO2)N1CCOCC1 (configuration not stated),.,6,1%,?,?,.
O=C(Cc1ccccc1)NS(=O)(=O)c1ccc(N=NN2CCOCC2)cc1,9,0,.,14%,-2%,4
COc1cc(C(O)c2nc(/C=C/c3ccc(C(F)(F)F)cc3)cs2)ccc1F (configuration not stated),-18,1,-1%,?,?,-20
COc1cccc(C(=O)C2CCCN(Cc3cccc(OCCO)c3)C2)c1 (configuration not stated),?,-22,.,17%,-17%,-2
O=Cc1cn[nH]c1-c1ccccc1,-5,2,1%,2%,-20%,4
CCN(C(=O)c1ccc2c(c1)OCO2)C12CC3CC(CC(C3)C1)C2,-1,-3,-1%,?,23µM*,5
CCCCCCN1C[C@H](O)[C@@H](n2cc(-c3ccc(F)cc3)nn2)C[C@@H]1c1ccc(C)cc1,-23,-1,-4%,?,23µM*,-18
COc1ccc(NC(=O)CO/N=C/C(=O)Nc2ccccc2C)c([N+](=O)[O-])c1,0,5,0%,-2%,-27%,9
CCN(CC)c1ccc(NC(=O)c2cnn(-c3ccccc3)c2-n2cccc2)c(C)c1,.,-7,13%,15µM*,10µM*,.
Cc1ccc(/C=N/NC(=O)Cc2c(F)cccc2Cl)s1,2,-2,-3%,-1%,-21%,-22
Cc1nnc(NCCc2ccccc2)c2ccccc12,?,-9,.,?,23µM*,-19
CCOC(=O)c1cc2c(C)n(-c3ccc(OCC)cc3)c(C)c2cc(C(=O)OCC)c1=O,4,-2,-11%,?,16µM*,6
C=CCn1c(SCC(=O)N2CCOCC2)nc2sc(C)c(C)c2c1=O,4,6,.,-19%,-29%,-13
CCCn1c(=NC(=O)c2ccncc2)c(C#N)cc2c(=O)n3cccc(C)c3nc21,5,0,-15%,-5%,15%,4
Cc1csc(NC(=O)CCNC(=O)c2ccccc2Cl)n1,-13,-1,.,10%,0%,0
COc1ccc(Cn2ccc3nc(C)c(C(=O)Nc4cc(OC)c(OC)c(OC)c4)cc3c2=O)cc1,.,2,-1%,?,?,.
